# Measured values taken from the supplement of paper PMC12282887.
# ± gives the standard deviation of the averaged measurements.
# System: E. coli BW25113 marRABp lux reporter
# Test: promoter activity interaction Z-score (Lux/OD deviation from empty-vector control); higher = stronger promoter induction by the compound
# Procedure: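 E. coli BW25113 (wild type or ΔmarA/ΔsoxS/Δrob) carrying pTU175 luxCDABE promoter reporters was grown in LB in 384-well plates at 37°C with each of 94 compounds at 4 two-fold concentrations, in biological duplicates. Luminescence and OD600 were read every 30 min for 12 h and integrated as AUC over 8 h (0-8 h WT, 1-9 h mutants). Lux AUC was divided by OD AUC; the interaction score is the residual of a Huber robust fit of each promoter against the empty-vector control, then Z-transformed per promoter.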
# [1] = 0.13 µg/ml, genetic background: wild type
# [2] = 0.13 µg/ml, genetic background: ΔmarA
# [3] = 0.13 µg/ml, genetic background: Δrob
# [4] = 0.13 µg/ml, genetic background: ΔsoxS
smiles,measurement,setting,value
CO[C@@]12[C@H](COC(N)=O)C3=C(C(=O)C(C)=C(N)C3=O)N1C[C@@H]1N[C@@H]12 [Mitomycin C],promoter activity interaction Z-score,"0.063 µg/ml, genetic background: wild type",-0.000521 ± 0.092
same,promoter activity interaction Z-score,"0.063 µg/ml, genetic background: ΔmarA",-0.0389 ± 0.12
same,promoter activity interaction Z-score,"0.063 µg/ml, genetic background: Δrob",0.174 ± 0.0026
same,promoter activity interaction Z-score,"0.063 µg/ml, genetic background: ΔsoxS",-0.0406 ± 0.22
same,promoter activity interaction Z-score,[1],0.0648 ± 0.23
same,promoter activity interaction Z-score,[2],0.518 ± 1.1
same,promoter activity interaction Z-score,[3],0.208 ± 0.51
same,promoter activity interaction Z-score,[4],0.0422 ± 0.14
same,promoter activity interaction Z-score,"0.25 µg/ml, genetic background: wild type",0.242 ± 0.24
same,promoter activity interaction Z-score,"0.25 µg/ml, genetic background: ΔmarA",-0.125 ± 0.18
same,promoter activity interaction Z-score,"0.25 µg/ml, genetic background: Δrob",0.258 ± 0.1
same,promoter activity interaction Z-score,"0.25 µg/ml, genetic background: ΔsoxS",-0.121 ± 0.19
same,promoter activity interaction Z-score,"0.5 µg/ml, genetic background: wild type",-0.107 ± 0.17
same,promoter activity interaction Z-score,"0.5 µg/ml, genetic background: ΔmarA",0.219 ± 0.99
same,promoter activity interaction Z-score,"0.5 µg/ml, genetic background: Δrob",-0.172 ± 0.14
same,promoter activity interaction Z-score,"0.5 µg/ml, genetic background: ΔsoxS",-0.177 ± 0.11
CNC(C)C1CCC(N)C(OC2C(N)CC(N)C(OC3OCC(C)(O)C(NC)C3O)C2O)O1 (centres undefined) [Gentamicin],promoter activity interaction Z-score,[1],-0.229 ± 0.24
same,promoter activity interaction Z-score,[2],-0.193 ± 0.19
same,promoter activity interaction Z-score,[3],-0.0111 ± 0.062
same,promoter activity interaction Z-score,[4],0.027 ± 0.11
same,promoter activity interaction Z-score,"0.26 µg/ml, genetic background: wild type",-0.22 ± 0.026
same,promoter activity interaction Z-score,"0.26 µg/ml, genetic background: ΔmarA",-0.108 ± 0.19
same,promoter activity interaction Z-score,"0.26 µg/ml, genetic background: Δrob",-0.0765 ± 0.087
same,promoter activity interaction Z-score,"0.26 µg/ml, genetic background: ΔsoxS",0.17 ± 0.086
same,promoter activity interaction Z-score,"0.52 µg/ml, genetic background: wild type",0.575 ± 0.65
same,promoter activity interaction Z-score,"0.52 µg/ml, genetic background: ΔmarA",0.543 ± 0.31
same,promoter activity interaction Z-score,"0.52 µg/ml, genetic background: Δrob",0.678 ± 1
same,promoter activity interaction Z-score,"0.52 µg/ml, genetic background: ΔsoxS",0.166
COc1cc(NS(=O)(=O)c2ccc(N)cc2)ncn1 [Sulfamonomethoxine],promoter activity interaction Z-score,"7 µg/ml, genetic background: wild type",0.165 ± 0.29
same,promoter activity interaction Z-score,"7 µg/ml, genetic background: ΔmarA",0.199 ± 0.22
same,promoter activity interaction Z-score,"7 µg/ml, genetic background: Δrob",0.0754 ± 0.022
same,promoter activity interaction Z-score,"7 µg/ml, genetic background: ΔsoxS",-0.0457 ± 0.27
same,promoter activity interaction Z-score,"14 µg/ml, genetic background: wild type",0.419 ± 0.21
same,promoter activity interaction Z-score,"14 µg/ml, genetic background: ΔmarA",0.246 ± 0.58
same,promoter activity interaction Z-score,"14 µg/ml, genetic background: Δrob",-0.0243 ± 0.36
same,promoter activity interaction Z-score,"14 µg/ml, genetic background: ΔsoxS",-0.0217 ± 0.15
same,promoter activity interaction Z-score,"28 µg/ml, genetic background: wild type",0.52 ± 0.32
same,promoter activity interaction Z-score,"28 µg/ml, genetic background: ΔmarA",0.729 ± 0.45
same,promoter activity interaction Z-score,"28 µg/ml, genetic background: Δrob",0.602 ± 0.038
same,promoter activity interaction Z-score,"28 µg/ml, genetic background: ΔsoxS",0.101 ± 0.14
same,promoter activity interaction Z-score,"56.1 µg/ml, genetic background: wild type",1.09 ± 0.8
same,promoter activity interaction Z-score,"56.1 µg/ml, genetic background: ΔmarA",1.14 ± 0.16
same,promoter activity interaction Z-score,"56.1 µg/ml, genetic background: Δrob",1.18 ± 0.4
same,promoter activity interaction Z-score,"56.1 µg/ml, genetic background: ΔsoxS",1.04 ± 0.46
